High-throughput results from PubChem.
Most compounds without a hit are left out; they make up all but 15% or so of the library.
SARS PLP yeast – inhibitors of SARS-CoV papain-like protease in yeast. Potency, µM (top dose mostly 32.9 µM), inactives show top-dose activity, positive = growth rescue, most hits filed as activators. S. cerevisiae expressing SARS-CoV PLpro, growth rescue. AID 485353. actives 0.19% (n = 330,000); calls by dose curve; note: potency is the fitted concentration of half-maximal effect; 0% is about no effect; nearly all actives have a fitted effect of over 55% in size
HCV inhibitor – HCV inhibition | Huh7.5.1 HCVcc-Cre infection, luciferase reporter, 44 h | Potency, µM (series often up to 41.8 µM), for the others: at the highest dose activity change, negative = inhibition, hits mostly inhibitors | actives 3.4% (n = 340,000); note: potency is the fitted concentration of half-maximal effect; % is set by controls: 0 for no effect and ±100 for the full control effect
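Cells (1,000/well) were plated 4 h before compound, then infected with HCVcc-Cre virus (~0.5 moi). After 44 h further culture, infection was read as luciferase luminescence following a 15 min substrate incubation at room temperature.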
Pf growth 96h – P. falciparum growth inhibition at 96 hour, primary screen for plastid delayed-death inhibitors; actives 6.9% (n = 320,000); Potency, µM (series often up to 28.7 µM), for the others: top-dose activity change, negative = inhibition, hits mostly inhibitors; P. falciparum luciferase reporter growth, 96 h; note: potency is the fitted concentration of half-maximal effect; % is set by controls: 0 for no effect and ±100 for the full control effect
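Readout is luminescence from an integrated firefly luciferase in P. falciparum. Red cells, 2% hematocrit and 0.05% parasitemia final, were cultured with compound through two parasite generations (96 hours) at 37 C, 5% CO2.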
HCMV inh – inhibitors of human cytomegalovirus; HFF cells, HCMV-luciferase reporter, 72 h; active compounds read low; activity change, negative = inhibition, % at 57.5 µM; actives 4.5% (n = 410,000); AID 1259415; in the data active = activity change below about -60%; inconclusive = no clear call, values can overlap the other calls; inactive = above about -39%; note: % is set by controls: 0 for no effect and ±100 for the full control effect
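Cell-based, HFFs, 1000 cells/well, 16 h 37C; cpds in DMSO + HCMV-luc, MOI 1 PFU/cell; 72 h 37C; OneGlo luminescence after 5 min RT; norm. to buffer vs Salinomycin 10uM.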
Sm TGR inh – S. mansoni TGR enzyme inhibition | purified TGR, DTNB reduction, TNB absorbance 405 nm | actives 3% (n = 360,000) | AID 485364 | Potency, µM (top dose mostly 114 µM), for inactives: top-dose activity change, negative = inhibition, most hits filed as inhibitors; note: potency is the fitted concentration of half-maximal effect; % is set by controls: 0 for no effect and ±100 for the full control effect; nearly all actives have a fitted effect of over 60% in size
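Kinetic colorimetric format: TGR-catalysed, NADPH-driven DTNB reduction monitored via TNB absorbance. Enzyme dispensed at 20 nM; compound exposure 15 min at room temperature before reaction start.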
Pf growth 48h – P. falciparum growth inhibition at 48 hours (one generation) | actives 5.9% (n = 310,000) | AID 504832 | Potency, µM (doses to about 28.7 µM), without a hit: at the highest dose activity change, negative = inhibition, usual class: inhibitors | P. falciparum luciferase growth in erythrocytes, 48 h; note: potency is the fitted concentration of half-maximal effect; % is set by controls: 0 for no effect and ±100 for the full control effect
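Luciferase-expressing parasites in RBCs, 2% Hct / 0.1% parasitemia final; RPMI 1640 + 0.5% Albumax; 37 C, 5% CO2, one generation; luminescence read-out, lower signal = inhibition.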
* = called active by the depositor; u = inconclusive; x = no result shown; [ ] = another dose, or the depositor's remark. Unless noted, calls come from the whole dose curve; as a rule, active = well fitted curve in the direction sought with a large enough effect; inconclusive = small, poorly fitted or top-dose-only effect, or another doubt; inactive = no such curve, though single readings can be large; an effect the other way counts as inactive or inconclusive.

SMILES | SARS PLP yeast | HCV inhibitor | Pf growth 96h | HCMV inh | Sm TGR inh | Pf growth 48h
CCc1ccc(-n2c(=O)c3c4c(sc3n(CC(=O)NCCCOC)c2=O)CCC4)cc1 | x | x | x | 13 | -4% | x
CC(=O)N1CCN(Cc2nc3cc(NC(=O)COc4cccc(C)c4)ccc3n2C)CC1 | 11% | -18% | 26% | -63* | -5% | -29%
COc1cccc(C2=C(C(C)=O)Sc3nnc(C4CCCCC4)n3N2C(C)=O)c1 | x | x | x | -73* | 0% | x
CCOC(=O)C1CCCN(C(=O)Cn2ncn3c(cc4sc(CC)cc43)c2=O)C1 (stereo unspecified) | x | x | x | u | 6% | x
CC(=O)c1ccc(-n2c(CCC(=O)O)ccc2-c2ccccc2)cc1 | 1% | 16% | 9% | -30 | 40µM* | 0%
COc1ccc(OC)c(CN2C(=O)c3ccccc3C2c2nnnn2C(C)C)c1 (stereo unspecified) | x | x | x | -7 | x | x
Cc1nn(C(C)C(=O)NCc2ccco2)c(C)c1[N+](=O)[O-] (stereo unspecified) | -2% | 10% | -7% | -22 | -19% | -5%
O=C1CCC(C(=O)Nc2cccc(Br)c2)N1 (stereo unspecified) | -2% | 10% | 275% | -5 | 4% | 22%
COc1cc(C(=O)N2CCCC(c3nc(-c4cccs4)no3)C2)cc(OC)c1OC (stereo unspecified) | -3% | -1% | 30% | 6 | 4% | -21%
CC(=O)[C@]1(O)Cc2c(O)c3c(c(O)c2[C@@H](O[C@H]2C[C@H](N)[C@H](O)[C@H](C)O2)C1)C(=O)c1c(O)cccc1C3=O | x | x | 1.5µM* | x | x | 2.4µM*
N=C1/C(=C\c2coc3ccc(O)cc3c2=O)C(=O)N=C2SC=CN12 | 0% | -27% | 43% | -17 | 28µM* | 57%
Cc1nnc(SCC(=O)c2c(N)n(C)c(=O)n(C)c2=O)n1Cc1ccccc1 | 22µM* | -6% | 2% | -7 | 6% | -6%
Cc1c(Cl)ccc2c1NC(=O)[C@]21[C@@H]2C(=O)N(Cc3ccccc3)C(=O)[C@@H]2[C@@H]2CCCN21 | -5% | 1% | x | 106 | -32% | u
COc1ccccc1CN(Cc1nc2ccccc2c(=O)[nH]1)C(=O)Nc1ccc(C)cc1 | -3% | -30% | x | -28 | 1% | u
CN(C)CCNc1nc2sc3c(c2c(=O)n1-c1ccccc1)CCCCC3 | 2% | -56% | -27% | 1 | 0% | -18%
Nc1c(Cl)ncnc1N/N=C/c1ccncc1 | -1% | 14% | 0% | -24 | 45µM* | -14%
Cc1cc(C)cc(N2CC(c3nc(-c4ccccc4C)no3)CC2=O)c1 (stereo unspecified) | x | x | x | 3 | 3% | x
CC1CCCCN1C(=O)c1ccc(C(=O)Nc2ccc(F)cc2)cc1 (stereo unspecified) | 1% | -27% | u | u | -12% | u
COc1ccc(NC(=O)c2ccc(-n3cccn3)c([N+](=O)[O-])c2)cc1 | -1% | -29% | -4% | -13 | 40µM* | -4%
COc1ccc2c(c1)C(=O)[C@@H](O)[C@H](c1ccc(OC)c(Br)c1)O2 | -10% | -27%[8.37 µM] | 3.3µM* | x | u | 3.7µM*
CC(NC(=O)/C=C/c1ccco1)c1nc2ccccc2n1Cc1cccc(Cl)c1 (stereo unspecified) | -4% | u | u | -26 | 14µM* | 13µM*
C=CCOc1ccc(C2C(C#N)=C(N)N(Nc3ccccc3)C3=C2C(=O)CC(C)(C)C3)cc1OC (stereo unspecified) | 1% | u | 8.3µM* | 18 | 10% | 8.3µM*
O=C1CCC(c2ccc3c(c2)CCC3)=NN1 | 1% | u | 21% | -6 | 25% | 45%
